# Results filed as inconclusive are left out. Where a call stands in place of a potency, no number is given. Active and inactive are the calls of the source. Calls follow the shape of the dose curve; as a rule, active = well fitted curve in the direction sought with a large enough effect; inconclusive = small, poorly fitted or top-dose-only effect, or another doubt; inactive = no such curve, though single readings can be large; an effect the other way counts as inactive or inconclusive.
# Key:
# [1] = qHTS of pediatric cancer cell lines to identify multiple opportunities for drug repurposing: Confirmatory screen for LAN-5 cells (AID 1347113); also: nearly all actives have a fitted effect of over 65% in size; also: potency is read from the fitted curve at half-maximal effect
# How it was run: (§1)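 Cells (500-1,000/well) rested 5 h, then received compounds for 48 h; metabolically active cells were measured by CellTiter-Glo luminescence. Final concentrations spanned up to 46 µM (MIPE, 11-point) or 0.59 nM-46 µM (NPC, 8-point) in primary screens, 11-point in follow-ups.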
# [2] = qHTS of pediatric cancer cell lines to identify multiple opportunities for drug repurposing: Confirmatory screen for DAOY cells (AID 1347114); also: nearly all actives have a fitted effect of over 65% in size; also: potency is read from the fitted curve at half-maximal effect
# How it was run: (§2)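 Viability measured as metabolically active cells via CellTiter-Glo luminescence following 48 hours of compound exposure, 11-point dilutions in confirmatory testing. 500-1,000 cells/well plated 5 hours before dosing; controls were DMSO and 2.3 µM bortezomib.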
# [3] = qHTS of pediatric cancer cell lines to identify multiple opportunities for drug repurposing: Confirmatory screen for NB-EBc1 cells (AID 1347115);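 also: cells exposed to compound for 48 h before the viability read; nearly all actives have a fitted effect of over 45% in size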
# How it was run: as §1
# [4] = qHTS of pediatric cancer cell lines to identify multiple opportunities for drug repurposing: Confirmatory screen for control Hh wild type fibroblast cells (AID 1347121); also: nearly all actives have a fitted effect of over 70% in size
# How it was run: as §1
# [5] = qHTS of pediatric cancer cell lines to identify multiple opportunities for drug repurposing: Confirmatory screen for U-2 OS cells (AID 1347122); also: nearly all actives have a fitted effect of over 65% in size; also: potency is read from the fitted curve at half-maximal effect
# How it was run: as §1
# [6] = qHTS of pediatric cancer cell lines to identify multiple opportunities for drug repurposing: Confirmatory screen for RD cells (AID 1347124);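 also: cells exposed to compound for 48 h before viability readout; nearly all actives have a fitted effect of over 65% in size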; also: potency is read from the fitted curve at half-maximal effect
# How it was run: as §1
# [7] = qHTS of pediatric cancer cell lines to identify multiple opportunities for drug repurposing: Confirmatory screen for Saos-2 cells (AID 1347127); also: nearly all actives have a fitted effect of over 60% in size; also: potency is read from the fitted curve at half-maximal effect
# How it was run: as §1
# [8] = qHTS of pediatric cancer cell lines to identify multiple opportunities for drug repurposing: Confirmatory screen for OHS-50 cells (AID 1347128);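 also: compound exposure lasted 48 h at 37 degrees C; nearly all actives have a fitted effect of over 55% in size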; also: potency is read from the fitted curve at half-maximal effect
# How it was run: as §1
# [9] = qHTS of pediatric cancer cell lines to identify multiple opportunities for drug repurposing: Confirmatory screen for SK-N-SH cells (AID 1347129);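 also: cells exposed to compound for 48 h before viability read; nearly all actives have a fitted effect of over 60% in size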; also: potency is read from the fitted curve at half-maximal effect
# How it was run: as §1
# [10] = target: N-terminal Xaa-Pro-Lys N-methyltransferase 1 (Homo sapiens) (UniProt Q9BV86); assay: qHTS Assay for Inhibitors of N-terminal methyltransferase 1 (NTMT1): LOPAC validation of the NTMT1 SAHH-coupled ThioGlo3 Assay (AID 1347143);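 also: SAH from peptide methylation measured as thiol fluorescence via SAHH coupling and ThioGlo3; nearly all actives have a fitted effect of over 70% in size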; also: potency is read from the fitted curve at half-maximal effect
# Sequence of N-terminal Xaa-Pro-Lys N-methyltransferase 1 (Homo sapiens) (Q9BV86 whole entry, looked up): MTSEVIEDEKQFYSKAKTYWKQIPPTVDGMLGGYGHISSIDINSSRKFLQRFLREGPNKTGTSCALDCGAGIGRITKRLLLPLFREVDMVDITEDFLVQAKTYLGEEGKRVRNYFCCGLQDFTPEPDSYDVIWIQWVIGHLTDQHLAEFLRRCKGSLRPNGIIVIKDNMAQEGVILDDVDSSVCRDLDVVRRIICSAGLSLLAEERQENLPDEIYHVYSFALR
# How it was run: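 NTMT1 125nM + cpds (various conc.), 1 min RT; add SAM 100uM/SAHH 10uM/ThioGlo3 15uM (addition mix). SAHH-coupled thiol detection, Ex340/Em450, t0 and 30 min RT; signal normalized to background. LOPAC 1280-cpd pilot.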
# [11] = system: Zika virus NS2B-NS3 protease (unlinked); assay: Optimization of GU AMC qHTS for Zika virus inhibitors: Unlinked NS2B-NS3 protease assay (AID 1347151); also: nearly all actives have a fitted effect of over 80% in size; also: potency is read from the fitted curve at half-maximal effect
# How it was run: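 Fluorescence gain (340/450 nm) over 15 min at room temperature, ~20% conversion, gave percent inhibition fitted to a 4-parameter Hill equation; enzyme was unlinked NS2B-NS3 (25 nM final), pH 8.0 Tris buffer.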
# [12] = qHTS of pediatric cancer cell lines to identify multiple opportunities for drug repurposing: Confirmatory screen for A673 cells (AID 1347110); also: potency is read from the fitted curve at half-maximal effect
# How it was run: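 Viability was read as ATP luminescence (CellTiter-Glo) after 48 h of compound exposure at 37 C in A673 cells seeded at 500-1,000/well. Titrations reached 46 uM final, with 11 points in the confirmatory screen. Concentration-response curves were fitted directly.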
# [13] = qHTS of pediatric cancer cell lines to identify multiple opportunities for drug repurposing: Confirmatory screen for BT-12 cells (AID 1347112); also: nearly all actives have a fitted effect of over 55% in size; also: potency is read from the fitted curve at half-maximal effect
# How it was run: as §1
# [14] = qHTS of pediatric cancer cell lines to identify multiple opportunities for drug repurposing: Confirmatory screen for BT-37 cells (AID 1347117); also: nearly all actives have a fitted effect of over 55% in size; also: potency is read from the fitted curve at half-maximal effect
# How it was run: as §1
# [15] = qHTS of pediatric cancer cell lines to identify multiple opportunities for drug repurposing: Confirmatory screen for Rh18 cells (AID 1347125); also: nearly all actives have a fitted effect of over 55% in size; also: potency is read from the fitted curve at half-maximal effect
# How it was run: as §1
# [16] = qHTS of pediatric cancer cell lines to identify multiple opportunities for drug repurposing: Confirmatory screen for SJ-GBM2 cells (AID 1347116); also: nearly all actives have a fitted effect of over 60% in size; also: potency is read from the fitted curve at half-maximal effect
# How it was run: as §2
# [17] = qHTS of pediatric cancer cell lines to identify multiple opportunities for drug repurposing: Confirmatory screen for TC32 cells (AID 1347118); also: potency is read from the fitted curve at half-maximal effect
# How it was run: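 Luminescent ATP read-out (CellTiter-Glo) of metabolically active TC32 cells after 48 h exposure. Concentration-response curves came from 11-point (MIPE, 0.78 nM–46 µM) or 8-point (NPC, 0.59 nM–46 µM) primary titrations; follow-up used 11 points.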
# [18] = qHTS of pediatric cancer cell lines to identify multiple opportunities for drug repurposing: Confirmatory screen for Rh30 cells (AID 1347126); also: nearly all actives have a fitted effect of over 55% in size; also: potency is read from the fitted curve at half-maximal effect
# How it was run: as §1
smiles,measurement,setting,value
CC(=O)O[C@]1(C(C)=O)CC[C@@H]2[C@@H]3C[C@H](C)C4=CC(=O)CC[C@]4(C)[C@H]3CC[C@@]21C,Potency,[1],inactive
same,Potency,[2],inactive
same,Potency,[3],inactive
same,Potency,[4],inactive
same,Potency,[5],inactive
same,Potency,[6],inactive
same,Potency,[7],inactive
same,Potency,[8],inactive
same,Potency,[9],inactive
O=c1c(-c2ccc(O)cc2)coc2cc(O)ccc12,Potency,[10],50.1 µM (active)
same,Potency,[11],29.9 µM (active)
CC[C@]1(O)C[C@@H]2CN(CCc3c([nH]c4ccccc34)[C@@](C(=O)OC)(c3cc4c(cc3OC)N(C=O)[C@@H]3C45CCN4CC=C[C@](CC)([C@H]45)[C@@H](OC(C)=O)[C@]3(O)C(=O)OC)C2)C1 (some centres not stated),Potency,[12],inactive
same,Potency,[13],inactive
same,Potency,[1],inactive
same,Potency,[3],inactive
same,Potency,[14],inactive
same,Potency,[4],inactive
same,Potency,[5],inactive
same,Potency,[6],inactive
same,Potency,[15],inactive
same,Potency,[7],inactive
same,Potency,[8],inactive
same,Potency,[9],inactive
COc1cc2nc(-c3ccc(N4CCN(C)CC4)cc3)nc(NCCN3CCOCC3)c2cc1OC,Potency,[12],0.208 µM (active)
same,Potency,[13],0.233 µM (active)
same,Potency,[2],1.17 µM (active)
same,Potency,[4],inactive
same,Potency,[5],0.261 µM (active)
same,Potency,[6],0.208 µM (active)
same,Potency,[15],0.293 µM (active)
same,Potency,[8],0.117 µM (active)
same,Potency,[9],4.69 µM (active)
CC=C(C)C(=O)O[C@H]1C(C)=C[C@]23C(=O)[C@@H](C=C(CO)[C@@H](O)[C@]12O)[C@H]1[C@@H](C[C@H]3C)C1(C)C,Potency,[13],inactive
same,Potency,[3],inactive
same,Potency,[16],inactive
same,Potency,[14],inactive
same,Potency,[4],inactive
same,Potency,[5],0.0233 µM (active)
same,Potency,[6],inactive
same,Potency,[15],inactive
same,Potency,[9],inactive
NC1=N[C@@]2(c3cc(NC(=O)c4ccc(F)cn4)ccc3F)COC[C@@H]2CS1,Potency,[12],inactive
same,Potency,[13],inactive
same,Potency,[1],inactive
same,Potency,[2],inactive
same,Potency,[3],inactive
same,Potency,[16],inactive
same,Potency,[14],inactive
same,Potency,[17],inactive
same,Potency,[4],inactive
same,Potency,[5],inactive
same,Potency,[6],inactive
same,Potency,[15],inactive
same,Potency,[18],inactive
same,Potency,[7],inactive
same,Potency,[8],inactive
same,Potency,[9],inactive
O=C(CCCCCCC(=O)Nc1ccccc1)NO,Potency,[4],inactive
CC1=C(/C=C/C(C)=C/C=C/C(C)=C/C(=O)Nc2ccc(O)cc2)C(C)(C)CCC1,Potency,[10],inactive
CC1(C)CCC2=C(O1)c1ccccc1C(=O)C2=O,Potency,[1],9.27 µM (active)
same,Potency,[16],1.31 µM (active)
same,Potency,[14],23.3 µM (active)
same,Potency,[17],23.3 µM (active)
same,Potency,[5],23.3 µM (active)
same,Potency,[6],0.465 µM (active)
same,Potency,[18],20.8 µM (active)
same,Potency,[7],10.4 µM (active)
O=C1NC(=O)C(=Cc2ccc3c(c2)OC(F)(F)O3)S1,Potency,[13],inactive
same,Potency,[1],inactive
same,Potency,[2],26.1 µM (active)
same,Potency,[3],inactive
same,Potency,[16],inactive
same,Potency,[14],inactive
same,Potency,[4],inactive
same,Potency,[6],inactive
same,Potency,[15],inactive
same,Potency,[18],inactive
same,Potency,[7],inactive
same,Potency,[8],inactive
same,Potency,[9],inactive
COc1ccc(-c2nc(N3CCOCC3)c3sc(CN(C)c4ncc(C(=O)NO)cn4)cc3n2)cn1,Potency,[12],1.65 µM (active)
same,Potency,[13],1.85 µM (active)
same,Potency,[1],0.465 µM (active)
same,Potency,[2],1.04 µM (active)
same,Potency,[5],0.522 µM (active)
same,Potency,[6],2.33 µM (active)
same,Potency,[15],1.17 µM (active)
same,Potency,[18],4.14 µM (active)
same,Potency,[9],5.9 µM (active)
O=C(Nc1cccc(Br)c1)c1cccc(S(=O)(=O)N2CCCCCC2)c1,Potency,[12],inactive
same,Potency,[1],inactive
same,Potency,[16],inactive
same,Potency,[4],inactive
same,Potency,[5],inactive
same,Potency,[6],inactive
same,Potency,[15],inactive
same,Potency,[18],inactive
same,Potency,[7],inactive
same,Potency,[8],inactive
same,Potency,[9],inactive
CC(=O)CCCCn1c(=O)c2c(ncn2C)n(C)c1=O,Potency,[10],inactive
same,Potency,[11],inactive

# Reference: PubChem BioAssay (NCATS)
